# IL-1B inflam inh = qHTS for Inhibitors of Inflammasome Signaling: IL-1-beta AlphaLISA Primary Screen. 4.7% of 360,000 active. THP-1 LPS/ATP IL-1B secretion, AlphaLISA, 16 h; active compounds read low. activity change, % at 57.5 µM; in the data active means activity change below about -50%; inconclusive means mostly about -30% to -49%; further: on the % scale 0 is the no-effect control and ±100 the full control effect
#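 Secreted IL-1B measured by AlphaLISA bead assay after 16 h compound exposure of THP-1 cells; compounds (final up to 57.5 uM) added 1 h before LPS (250 ng/mL) and ATP (1.25 mM) stimulation; lower signal means less secretion.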
# HepG2 viability = qHTS for Inhibitors of TGF-b: Cytotox Counterscreen; AID 588856, 2011; HepG2 CAGA-GFP viability, ATP luminescence, 18 h; 0.76% of 410,000 active; Potency, µM (series often up to 46.1 µM), for inactives: at the highest dose activity change, negative = cytotoxicity, actives largely listed as cytotoxic; further: potency means the concentration at half of the fitted maximal effect
#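 HepG2 CAGA-GFP cells (1000/well, DMEM with 1% FBS) received compound, then TGF-beta at 500 pg/mL final, and were incubated 18 hours at 37 degrees C. Viability was read by CellTiter-Glo luminescence. Media-only wells were set as complete cell-killing and DMSO as no toxicity.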
# ASM inhibitor = Inhibitors of Secretory Acid Sphingomyelinase (S-ASM): qHTS | Sphingomyelin phosphodiesterase (Homo sapiens), P17405 | placental ASM, HMU-PC fluorogenic substrate, 60 min | Potency, µM (series often up to 57.5 µM), inactives show at the highest dose activity change, negative = inhibition, usual class: inhibitors | 0.006% of 340,000 active; further: potency means the concentration at half of the fitted maximal effect
# Target sequence (P17405 47-631 limits assumed): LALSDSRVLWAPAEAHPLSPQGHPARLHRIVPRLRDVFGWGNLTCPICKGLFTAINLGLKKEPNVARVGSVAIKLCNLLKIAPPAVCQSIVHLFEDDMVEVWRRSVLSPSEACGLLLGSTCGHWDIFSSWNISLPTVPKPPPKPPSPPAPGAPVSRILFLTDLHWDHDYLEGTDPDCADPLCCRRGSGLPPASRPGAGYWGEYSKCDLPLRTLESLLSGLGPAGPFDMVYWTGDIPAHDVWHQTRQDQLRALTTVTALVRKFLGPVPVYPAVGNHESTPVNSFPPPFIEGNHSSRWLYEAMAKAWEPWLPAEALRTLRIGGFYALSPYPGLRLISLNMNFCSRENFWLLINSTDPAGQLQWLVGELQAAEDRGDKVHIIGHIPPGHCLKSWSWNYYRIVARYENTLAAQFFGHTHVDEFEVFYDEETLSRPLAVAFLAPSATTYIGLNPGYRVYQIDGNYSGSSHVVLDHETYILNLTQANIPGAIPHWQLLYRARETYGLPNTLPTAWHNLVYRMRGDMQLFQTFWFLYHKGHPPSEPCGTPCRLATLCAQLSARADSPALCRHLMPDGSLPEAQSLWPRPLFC
#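 Human placenta-derived ASM enzyme was preincubated with compound for 10 minutes at room temperature, then given fluorogenic substrate HMU-PC0 (9 uM final) for 60 minutes at 37 °C; a pH 10 stop preceded fluorescence reading at Ex 386/Em 447 nm.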
# TDP1 cell noCPT = qHTS for Inhibitors of human tyrosyl-DNA phosphodiesterase 1 (TDP1): qHTS in cells in absence of CPT | DT40 Tdp1-/- hTDP1 cells, no CPT, ATP luminescence, 48 h | Potency, µM (highest dose often 46.2 µM), without a hit: at the highest dose activity change, negative = growth inhibition, actives largely listed as inhibitors | 15% of 420,000 active | AID 686978, 2013; further: potency means the concentration at half of the fitted maximal effect; on the % scale 0 is the no-effect control and ±100 the full control effect; nearly all actives have a fitted effect of over 55% in size
#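 DT40 Tdp1-/-;hTDP1 cells, no CPT (DMSO vehicle only), 400 cells/well; compounds pin-transferred; ≥48 hr, 37 °C; CellTiter-Glo 30 min RT dark, luminescence read.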
# TGFb SMAD3 inh = qHTS for Inhibitors of TGF-b | HepG2 CAGA-GFP TGF-b/SMAD3 reporter, GFP fluorescence, 18 h; TGF-beta stimulated, 500 pg/mL final | Potency, µM (titrated, usually from 46.1 µM), for the others: top-dose activity, negative = inhibition, actives largely listed as inhibitors | 1.2% of 410,000 active | AID 588855, 2011; further: potency means the concentration at half of the fitted maximal effect; on the % scale 0 is the no-effect control and ±100 the full control effect; nearly all actives have a fitted effect of over 65% in size
#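 Using HEPG2 CAGA-GFP reporter cells at 1000 cells/well, we pinned test compounds, stimulated with recombinant TGF-beta (500 pg/mL final) and measured total well GFP after 18 h.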
# DT40 TDP1 CPT = qHTS for Inhibitors of human tyrosyl-DNA phosphodiesterase 1 (TDP1): qHTS in cells in presence of CPT | chicken DT40 Tdp1-/-;hTDP1 cells + 20 nM CPT, ATP luminescence, 48 h | Potency, µM (doses to about 46.2 µM), for the others: at the highest dose activity change, negative = growth inhibition, actives largely listed as inhibitors | 12% of 420,000 active | AID 686979, 2013; further: potency means the concentration at half of the fitted maximal effect; on the % scale 0 is the no-effect control and ±100 the full control effect; nearly all actives have a fitted effect of over 55% in size
#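 Cell growth measured by CellTiter-Glo luminescence after a minimum 48 h, 37 C compound exposure with 20 nM CPT in Tdp1-knockout DT40 cells stably expressing hTDP1, seeded 400/well; qHTS titration format.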
# An asterisk follows results filed as active; ? = inconclusive; . = no result shown; ! = a repeat was not active. Shown are actives, neighbours in structure and some others; about 19% of the full set was active somewhere. Unless noted, the call rests on the fitted dose curve; in most records, active means well fitted curve in the direction sought with a large enough effect; inconclusive means small, poorly fitted or top-dose-only effect, or another doubt; inactive means no such curve, though single readings can be large; an effect the other way counts as inactive or inconclusive.
SMILES,IL-1B inflam inh,HepG2 viability,ASM inhibitor,TDP1 cell noCPT,TGFb SMAD3 inh,DT40 TDP1 CPT
Cc1cccc(OCC(=O)NNC(=O)C2CCN(c3ncnc4sc(C)c(C)c34)CC2)c1,6,-33%,-4%,?,0%,?
CC(C)(C)c1ccc(C(=O)Nc2cccc(C(=O)N3CCOCC3)c2)cc1,-5,-26%,0%,?,-29%,15µM*
Cc1ccc(CNC(=O)C(=O)NCC(c2cccs2)S(=O)(=O)c2ccc(C)cc2)cc1 (stereo not given),.,-16%,.,?,-16%,?
O=C(NCC1CCC2(CCN(Cc3cccc4cccnc34)CC2)O1)c1ccco1 (stereo not given),.,.,.,-19%,.,-2%
COc1cccc(NC(=O)CN2C(=O)C3(SCC(=O)N3c3cc(C)cc(C)c3)c3ccccc32)c1 (stereo not given),.,-9%,.,?,1%,18µM*
CCOC(=O)c1c(C)oc2nc(C)nc(NCCc3ccc(Cl)cc3)c12,.,-10%,.,13µM*,-2%,?
Cc1nc2ccccc2n1CCOc1ccc(F)cc1,-7,-5%,-6%,18µM*,3%,?
COC(=O)C1CCN(C2=C(NS(=O)(=O)c3ccc(Cl)cc3)C(=O)c3ccccc3C2=O)CC1,0,-64%,-10%,-17%,?,?
CC(C)c1ccc(N2C(=O)CSC23C(=O)N(C)c2ccccc23)cc1 (stereo not given),.,-7%,.,.,39%,.
NS(=O)(=O)c1ccc(NC(=O)CSC2CCCCC2)cc1,8,17%,-2%,29µM*,-1%,16µM*
O=C(COC(=O)c1n[nH]c2ccccc12)NC(=O)NC1CCCC1,12,-3%,-3%,-23%,-27%,?
CSc1ccc(/C=C(\C#N)C(=O)NC2CCCCC2)cc1,-5,-21%,127%,21µM*,-14%,?
COc1cc(/C=C/C(=O)Nc2ccc3[nH]c(=O)[nH]c3c2)cc(OC)c1OC,-72*,-1%,80%,2%,-3%,3%
COc1cc2c(cc1OC)CN(C(=O)C1CCCN1S(=O)(=O)c1ccc(F)cc1)CC2 (stereo not given),-9,2%,0%,-18%,0%,-10%
COc1ccc(NC(=O)c2oc3ccccc3c2NC(=O)C(C)(C)C)cc1,-55*,-6%,-19%,?,-10%,?
COc1ccc(C2c3ccc4ccccc4c3Oc3ncn(CCCN(C)C)c(=N)c32)cc1 (stereo not given),-95*,-169%,-1%,4.6µM*,?,12µM*
Cc1cnc(C(=O)OC(C)C(=O)c2c(C)[nH]c3ccccc23)cn1 (stereo not given),9,7%,.,-9%,24%,-15%
Cc1cc(N2CCOCC2)nc2ccc(NC(=O)C3CCCCC3)cc12,.,0%,.,10µM*,12%,13µM*
CCOc1ccc(NC(=S)Nc2ccccc2C2CC2)cc1,-13,-29%,3%,4.1µM*,-24%,5.8µM*
CCC(C)n1c(SCC(=O)Nc2ccccc2C(F)(F)F)nc2ccsc2c1=O (stereo not given),-1,-2%,-2%,-20%,-24%,-19%
CCN(CC(=O)Nc1ccc(C(=O)OC)cc1)Cc1ccccc1,8,-1%,-2%,-2%,3%,-18%
CCOC(=O)N1CCC(N2CCN(S(=O)(=O)c3ccc([N+](=O)[O-])cc3)CC2)CC1,0,-24%,0%,?,-19%,13µM*
COC(=O)c1sc(NC(=O)COc2ccccc2C)nc1C,-10,0%,-3%,-4%,-5%,0%
Cc1cccc(N2CCN(C(=O)CN3C(=O)COc4ccc(S(=O)(=O)N5CCCC5)cc43)CC2)c1C,.,4%,.,.,1%,.
COc1ccccc1-c1csc(C(C)(O)c2ccccc2)n1 (stereo not given),5,-45%,.,?,-15%,15µM*
SMILES,IL-1B inflam inh,HepG2 viability,ASM inhibitor,TDP1 cell noCPT,TGFb SMAD3 inh,DT40 TDP1 CPT
O=C(NCc1ccc(Cl)cc1)C(=O)NCC(c1ccco1)S(=O)(=O)c1cccs1 (stereo not given),.,4%,.,?,-8%,?
C[C@H](O)[C@@H]1CN2CCc3c([nH]c4ccccc34)[C@@H]2C[C@@H]1N(C)C(=O)Nc1cccc2ccccc12,-21,-15%,.,?,?,?
CCOC(=O)c1sc(NC(=O)C(CC)OC(=O)C(CC(C)C)NC(=O)c2ccccc2)nc1C (stereo not given),-22,-52%,-10%,-12%,?,-11%
O=c1[nH]c(CSc2nnc(-c3ccccc3)n2C2CCCCC2)nc2ccccc12,5,5%,-1%,21µM*,-4%,?
CCn1cc(C(=O)NCc2ccc(C)cc2)c(=O)c2cc(S(=O)(=O)N(C)C3CCCCC3)ccc21,.,-10%,.,?,?,?
CCc1ccc(CNC(=O)c2ccc(-n3c(C)cc4c3CCC(C)C4)cc2)cc1 (stereo not given),.,-31%,.,21µM*,1%,16µM*
COc1ccc(Nc2nc(-c3cccc(OC)c3O)nc3ccccc23)cc1,-7,-7%,?,16µM*,-22%,?
CCOc1ccccc1NC(=O)C1CCCCN1S(=O)(=O)c1ccccc1 (stereo not given),-5,5%,-1%,21µM*,0%,?
COc1ccccc1CNCC(O)Cn1c2ccccc2c2ccccc21 (stereo not given),-61*,11µM*,-9%,?,?,?
